Experimental data as given in PubChem BioAssay (NCI).
Compounds without any hit were thinned out: in the full panel of roughly 83,000, 20% have a hit.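 A percent growth of 40 corresponds to 60% growth inhibition; 0 means no net growth; -100 means all cells died. Active threshold: below 10.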 Activity calls are given as the source filed them.

Tests used:
Experiment in all cases: NCI-60 one-dose screen, 48 h (100 = growth as untreated, 0 = no growth, -100 = all killed)
Conditions in all cases: 10 µM unless noted
[1] = test system: EKVX NSCLC
[2] = test system: SN12C renal
[3] = test system: UO-31 renal
[4] = test system: TK-10 renal
[5] = test system: ACHN renal
[6] = test system: CAKI-1 renal
[7] = test system: A498 renal
[8] = test system: CCRF-CEM leukemia
[9] = test system: MOLT-4 leukemia
[10] = test system: SR leukemia
[11] = test system: RPMI-8226 leukemia
[12] = test system: OVCAR-8 ovarian
[13] = test system: OVCAR-4 ovarian
[14] = test system: SK-OV-3 ovarian
[15] = test system: IGROV1 ovarian
[16] = test system: OVCAR-3 ovarian
[17] = test system: HS 578T breast
[18] = test system: NCI/ADR-RES ovarian
[19] = test system: T-47D breast
[20] = test system: OVCAR-5 ovarian

Measured: growth

CCn1c2c(c3ccccc31)SC1c3cccn3CCN1C2=S (centres undefined)
inactive: [1] 107% | [2] 98.3% | [3] 84.9% | [4] 89% | [5] 99.1% | [6] 88.3% | [7] 115% | [8] 81.2% | [9] 88.8% | [10] 109% | [11] 76.7% | [12] 94.4% | [13] 54.5% | [14] 99.9% | [15] 80% | [16] 100% | [17] 81.2% | [18] 102% | [19] 41.9%

COc1cccc(/C=C2\COc3ccc(O)c(O)c3C2=O)c1OC
inactive: [1] 70.4% | [4] 11.7% | [6] 22.6% | [7] 80.3% | [12] 18.3% | [13] 35.3% | [14] 54.8% | [17] 17.3% | [18] 16.9%
active: [2] -62.7% | [3] -94.7% | [5] -60.1% | [8] 3.28% | [9] -12.8% | [10] -8.94% | [20] 2.35% | [15] -39.9% | [16] -18.1% | [19] 4.89%

CCCCCCCCCCSc1ncnc2nc[nH]c12
inactive: [1] 51.4% | [2] 59.8% | [3] 48.5% | [4] 82% | [5] 63.9% | [6] 69.4% | [7] 61.4% | [8] 57.9% | [9] 72.5% | [10] 82.6% | [11] 51.4% | [12] 67.5% | [20] 101% | [14] 85% | [15] 75.1% | [16] 71.1% | [17] 91.4% | [18] 54.5% | [19] 47.9%

CC(=O)NCCSC(=O)C(=O)SCCNC(C)=O
inactive: [1] 101% | [2] 99.4% | [3] 95.7% | [4] 128% | [5] 108% | [6] 105% | [7] 104% | [8] 119% | [9] 112% | [10] 114% | [11] 102% | [12] 112% | [13] 103% | [14] 114% | [16] 115% | [17] 119% | [18] 100% | [19] 105%

Cc1ccc([N+](=O)[O-])cc1NC(=O)Nc1cccc(F)c1
inactive: [1] 48.6% | [2] 88.9% | [3] 67.7% | [4] 69.1% | [5] 67.7% | [6] 53.4% | [7] 78.3% | [8] 54.4% | [9] 62% | [10] 62.6% | [11] 19.4% | [12] 71.6% | [13] 50.3% | [14] 98.7% | [16] 51.8% | [17] 120% | [18] 64.3% | [19] 29.8%

Cc1cc(CC(=O)O)n(C)c1C(=O)c1ccc(Cl)cc1
inactive: [1] 102% | [2] 109% | [3] 104% | [4] 108% | [5] 101% | [6] 96% | [7] 123% | [8] 95.6% | [9] 98.3% | [10] 107% | [11] 103% | [12] 97.7% | [13] 119% | [14] 119% | [15] 114% | [16] 118% | [17] 110% | [18] 97.8%

CCC(=O)Nc1ccccc1C#C/C=C\C#Cc1ccccc1C(F)(F)F
inactive: [1] 52.7% | [2] 58.8% | [3] 22.4% | [4] 75% | [5] 53.4% | [6] 45% | [7] 11.8% | [8] 39.1% | [9] 74.2% | [10] 117% | [11] 100% | [12] 106% | [13] 85.8% | [14] 52.3% | [16] 70.2% | [17] 17.1% | [18] 27.2% | [19] 65.4%
active: [15] -21.8%

COc1cc(C2C=C(c3ccc(C)cc3)Nc3nc(SC)[nH]c(=O)c32)ccc1Oc1ccnc2cc(Cl)ccc12 (centres undefined)
inactive: [1] 77% | [2] 67% | [3] 57.8% | [4] 78.2% | [5] 55.6% | [6] 67.8% | [7] 71.7% | [8] 67.5% | [9] 63.9% | [10] 75.8% | [11] 65.6% | [12] 83.4% | [20] 84.3% | [14] 106% | [15] 90.5% | [16] 81.1% | [17] 90.8% | [18] 72.6% | [19] 82.3%
